Here are results for 1 compound from ChEMBL document CHEMBL2218924, “A broad activity screen in support of a chemogenomic map for kinase signalling research and drug discovery” (Biochem J, 2013).

The structures appear in SMILES notation.

Assay [1] deals with Tyrosine-protein kinase SYK (Homo sapiens) (UniProt P43405). The settings on record: at 10 µM.
Assay [2] has as its target T1, Mitogen-activated protein kinase kinase kinase 7 (Homo sapiens) (UniProt O43318).
T1 sequence (whole entry): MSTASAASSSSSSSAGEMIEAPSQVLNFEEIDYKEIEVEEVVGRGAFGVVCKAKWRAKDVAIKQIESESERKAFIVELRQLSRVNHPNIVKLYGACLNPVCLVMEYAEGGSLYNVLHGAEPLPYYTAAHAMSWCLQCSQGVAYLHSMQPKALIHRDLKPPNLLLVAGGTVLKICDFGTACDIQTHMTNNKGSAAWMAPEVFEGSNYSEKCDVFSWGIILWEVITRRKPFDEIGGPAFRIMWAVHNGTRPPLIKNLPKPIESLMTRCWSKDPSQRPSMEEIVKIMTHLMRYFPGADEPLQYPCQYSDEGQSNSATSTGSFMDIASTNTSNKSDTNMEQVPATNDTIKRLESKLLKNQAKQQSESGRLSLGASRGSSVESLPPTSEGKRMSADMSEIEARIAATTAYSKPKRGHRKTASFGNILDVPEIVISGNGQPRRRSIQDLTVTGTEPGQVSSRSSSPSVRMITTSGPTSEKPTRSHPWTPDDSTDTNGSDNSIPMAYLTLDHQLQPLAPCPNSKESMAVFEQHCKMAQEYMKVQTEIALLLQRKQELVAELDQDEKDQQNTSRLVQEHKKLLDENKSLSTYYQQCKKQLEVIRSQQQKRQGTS
The note with it: at 1 µM.

Assay [3] deals with T1, Mitogen-activated protein kinase kinase kinase 7 (Homo sapiens). The note with it: at 10 µM.
Assay [4] has as its target T2, Serine/threonine-protein kinase TAO1 (Homo sapiens) (UniProt Q7L7X3).
T2 sequence (whole entry): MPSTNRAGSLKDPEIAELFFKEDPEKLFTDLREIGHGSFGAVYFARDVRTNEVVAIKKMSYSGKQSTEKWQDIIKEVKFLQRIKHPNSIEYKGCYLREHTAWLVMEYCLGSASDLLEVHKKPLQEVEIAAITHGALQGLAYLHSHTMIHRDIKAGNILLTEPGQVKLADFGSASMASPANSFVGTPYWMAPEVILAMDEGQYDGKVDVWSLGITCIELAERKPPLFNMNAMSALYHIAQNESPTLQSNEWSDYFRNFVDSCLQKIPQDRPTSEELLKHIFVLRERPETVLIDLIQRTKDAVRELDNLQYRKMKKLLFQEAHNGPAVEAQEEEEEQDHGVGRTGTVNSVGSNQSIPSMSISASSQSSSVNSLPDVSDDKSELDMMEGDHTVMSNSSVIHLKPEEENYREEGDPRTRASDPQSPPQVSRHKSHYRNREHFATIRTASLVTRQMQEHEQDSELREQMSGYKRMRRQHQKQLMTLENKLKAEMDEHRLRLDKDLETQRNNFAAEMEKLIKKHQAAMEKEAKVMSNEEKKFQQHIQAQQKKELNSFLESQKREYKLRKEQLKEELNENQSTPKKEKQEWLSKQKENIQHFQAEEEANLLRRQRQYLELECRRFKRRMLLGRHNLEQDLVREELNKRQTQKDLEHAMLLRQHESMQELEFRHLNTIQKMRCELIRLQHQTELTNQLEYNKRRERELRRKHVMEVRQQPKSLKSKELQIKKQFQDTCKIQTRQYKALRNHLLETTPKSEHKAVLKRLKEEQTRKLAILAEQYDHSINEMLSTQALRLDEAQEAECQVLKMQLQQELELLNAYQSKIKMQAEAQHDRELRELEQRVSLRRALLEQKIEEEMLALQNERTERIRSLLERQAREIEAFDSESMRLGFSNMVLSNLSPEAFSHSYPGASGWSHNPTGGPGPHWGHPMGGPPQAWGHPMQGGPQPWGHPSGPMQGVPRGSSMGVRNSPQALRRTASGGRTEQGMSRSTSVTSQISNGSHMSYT
The settings on record: at 1 µM.

Assay [5] deals with T2, Serine/threonine-protein kinase TAO1 (Homo sapiens). The settings on record: at 10 µM.
For assay [6], the target named is T3, Serine/threonine-protein kinase TAO2 (Homo sapiens) (UniProt Q9UL54).
T3 sequence (whole entry): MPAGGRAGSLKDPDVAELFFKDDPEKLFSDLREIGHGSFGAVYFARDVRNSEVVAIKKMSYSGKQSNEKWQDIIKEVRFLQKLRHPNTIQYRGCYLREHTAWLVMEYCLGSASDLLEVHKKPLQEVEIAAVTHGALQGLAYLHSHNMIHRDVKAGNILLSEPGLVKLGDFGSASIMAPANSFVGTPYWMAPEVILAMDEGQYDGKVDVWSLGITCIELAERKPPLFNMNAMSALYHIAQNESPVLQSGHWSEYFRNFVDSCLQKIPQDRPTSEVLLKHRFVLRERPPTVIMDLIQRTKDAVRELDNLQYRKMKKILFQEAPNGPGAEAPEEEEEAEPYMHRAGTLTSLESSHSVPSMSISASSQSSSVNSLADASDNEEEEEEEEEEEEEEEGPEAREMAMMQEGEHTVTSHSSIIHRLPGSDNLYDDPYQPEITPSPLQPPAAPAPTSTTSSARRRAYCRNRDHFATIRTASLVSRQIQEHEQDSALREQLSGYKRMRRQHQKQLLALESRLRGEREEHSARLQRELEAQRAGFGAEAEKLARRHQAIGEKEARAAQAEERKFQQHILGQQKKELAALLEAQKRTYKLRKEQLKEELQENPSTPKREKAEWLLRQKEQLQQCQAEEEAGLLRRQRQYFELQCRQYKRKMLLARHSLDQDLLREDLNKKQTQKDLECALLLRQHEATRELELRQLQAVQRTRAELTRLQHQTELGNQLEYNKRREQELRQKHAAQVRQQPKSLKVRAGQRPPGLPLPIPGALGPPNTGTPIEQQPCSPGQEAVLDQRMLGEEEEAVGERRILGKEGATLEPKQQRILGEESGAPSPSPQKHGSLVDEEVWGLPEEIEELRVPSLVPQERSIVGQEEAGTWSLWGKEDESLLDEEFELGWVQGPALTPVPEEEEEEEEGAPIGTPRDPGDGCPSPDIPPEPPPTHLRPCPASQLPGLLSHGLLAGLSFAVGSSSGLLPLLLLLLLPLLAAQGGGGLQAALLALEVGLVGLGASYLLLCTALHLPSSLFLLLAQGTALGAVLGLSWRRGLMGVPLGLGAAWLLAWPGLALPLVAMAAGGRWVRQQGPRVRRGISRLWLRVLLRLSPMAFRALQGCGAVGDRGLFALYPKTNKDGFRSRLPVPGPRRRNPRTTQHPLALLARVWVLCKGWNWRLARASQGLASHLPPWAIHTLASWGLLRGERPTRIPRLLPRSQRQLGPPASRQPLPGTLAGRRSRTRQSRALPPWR
The settings on record: at 1 µM.

For assay [7], the target named is T3, Serine/threonine-protein kinase TAO2 (Homo sapiens). The settings on record: at 10 µM.
The target of assay [8] is T4, Serine/threonine-protein kinase TAO3 (Homo sapiens) (UniProt Q9H2K8).
T4 sequence (whole entry): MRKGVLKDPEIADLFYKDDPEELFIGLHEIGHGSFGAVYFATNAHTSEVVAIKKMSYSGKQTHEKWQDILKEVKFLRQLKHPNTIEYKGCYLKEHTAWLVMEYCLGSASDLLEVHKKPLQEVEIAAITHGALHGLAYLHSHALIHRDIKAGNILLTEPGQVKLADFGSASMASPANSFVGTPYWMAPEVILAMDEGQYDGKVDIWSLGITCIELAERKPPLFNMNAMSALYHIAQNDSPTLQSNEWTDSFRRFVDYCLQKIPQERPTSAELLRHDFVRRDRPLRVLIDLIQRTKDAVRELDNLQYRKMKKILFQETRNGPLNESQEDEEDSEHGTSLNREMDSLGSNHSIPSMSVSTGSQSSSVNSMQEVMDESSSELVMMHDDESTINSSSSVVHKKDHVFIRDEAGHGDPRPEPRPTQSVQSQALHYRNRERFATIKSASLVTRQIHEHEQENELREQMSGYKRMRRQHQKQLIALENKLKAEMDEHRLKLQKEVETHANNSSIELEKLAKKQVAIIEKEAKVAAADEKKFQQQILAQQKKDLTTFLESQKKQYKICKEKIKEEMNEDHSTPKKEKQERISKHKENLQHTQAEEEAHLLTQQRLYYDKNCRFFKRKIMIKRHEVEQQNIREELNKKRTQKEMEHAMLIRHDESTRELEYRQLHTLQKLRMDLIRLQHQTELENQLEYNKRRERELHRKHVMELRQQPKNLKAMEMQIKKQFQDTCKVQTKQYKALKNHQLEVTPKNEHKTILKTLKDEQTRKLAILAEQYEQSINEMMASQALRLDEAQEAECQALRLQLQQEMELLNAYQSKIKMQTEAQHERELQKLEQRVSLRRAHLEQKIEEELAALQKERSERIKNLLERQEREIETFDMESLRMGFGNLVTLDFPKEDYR
The note with it: at 1 µM.

Assay [9] deals with T4, Serine/threonine-protein kinase TAO3 (Homo sapiens). The settings on record: at 10 µM.

On to `Nc1cccc(-c2cc3c(Oc4cccc(O)c4)ncnc3[nH]2)c1`, for which the residual activity in assay [1] stood at 3%; in assay [2], 48%; in assay [3], 8%; in assay [4] it was 82%; in [5] it was 39%; in assay [6], 78%. The residual activity is 26% in assay [7], 84% in assay [8] and 37% in assay [9].
